The source of these data is PubChem BioAssay.

The source made the active and inactive calls.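 The calls were made as follows, unless noted: active = fluorescence slope higher than the sample average by over 3 SD (cut at about -0.22 in these data, passing the limit was not always enough); inactive = the rest.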

Test [1] can be described thus: inhibitors of TNFa-induced NFkB p65 translocation, primary screen, imaging, HUVEC, MLSMR starter and 10KST1 sets (AID 438;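 active = inhibition above 20% together with a positive visual image hit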;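 also: compound added about 3h40 before a 20 min TNFalpha stimulation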;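 as to inhibition: signal is the nuclear over cytoplasmic p65 intensity ratio per well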). The note with it: HUVEC TNFa-induced p65 nuclear translocation; cell count: measured here: nuclei count (cytotoxicity indicator), at 2.08 µM; inhibition: at 2 µM, stronger effect = higher value, 0% TNFa-plus-vehicle, 100% no-TNFa wells.
Test [2] is described as follows: reduction of polyQ htt aggregates in cells – imaging, exon1htt(103Q)mCFP cells, high-content imaging, primary screen (AID 483;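 active = visual image review flags a hit and inhibition of aggregation exceeds 20%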;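 also: compound exposure lasted 3 days before fixation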;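 as to nuclei count: percent of the per-plate median nuclei count of sample wells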). The note with it: exon1htt(103Q)mCFP cell line, aggregate imaging, at 2 µM; inhibition of aggregation: stronger effect = higher value; nuclei count: measured here: cell count, toxicity.
Test [3] can be described thus: endothelial E-selectin expression blockers – imaging, HUVEC, immunofluorescence, MLSMR starter and 10KST1 sets, primary screen (AID 487;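 active = visually confirmed hit in the image check and inhibition above 20%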;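 as to inhibition: signal is fraction of cell area covered by stained E-selectin grains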;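 as to nuclei count: 100% = median nuclei count of all wells on the same plate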). The note with it: HUVEC TNFalpha-induced E-selectin immunofluorescence imaging, at 2 µM; inhibition: stronger effect = higher value; nuclei count: measured here: cell number, toxicity.
Test [4] has as its target Voltage-gated potassium channel subunit beta-2 (Rattus norvegicus) (UniProt P62483). Put plainly: inhibitors of rat Kvbeta2 reductase activity – biochemical, NADPH fluorescence, primary screen (AID 622).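 Also: slope of raw intensity against log time taken from 70 to 1610 s.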 The note with it: recombinant KvBeta, 4-cyanobenzaldehyde reduction, at 10 µM, stronger effect = higher value.
Test [5] shares this target. Put plainly: enhancers of rat Kvbeta2 NADPH turnover – biochemical, NADPH fluorescence, primary screen (AID 623;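 active = NADPH fluorescence slope more negative than the mean of all samples by about 3 SD, 99.7% confidence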;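 also: fluorescence intensity change per second fitted from 20 to 320 s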). The note with it: Recombinant KvBeta, NADPH fluorescence decrease slope, 10 min; at 10 µM; stronger effect = lower value.
The target in test [6] is Alpha-2C adrenergic receptor (Homo sapiens) (UniProt P18825). Kind of test: compounds altering alpha2C-coupled GIRK flux – cell-based, HEK293 alpha2C/GIRK1/2, thallium flux, primary screen (AID 624;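 active = fluorescence slope after compound addition differing from the mean of all screened samples at 99.7% confidence, in either direction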;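 also: slope of fluorescence ratio to pre-addition baseline per second over 15 to 24 s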). The note with it: thallium flux BTC fluorescence, at 10 µM, actives lie on both sides.
A short description of test [7]: blockers of RIG-like receptor reporter activation – cell-based, Sendai virus stimulus, luciferase, 10K MLSCN set, TLR/RLR signaling modifier project, primary screen (AID 602276;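 active = inhibition at or above 50% at 10 µM; inactive = inhibition below 50%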;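 also: firefly luciferase from ISG56 promoter only with Renilla not read in this screen; 0% = Sendai virus plus DMSO and 100% = medium plus DMSO without virus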). The note with it: HEK293 RL24 IRF3 luciferase reporter, at 10 µM, stronger effect = higher value.
Test [8] is described as follows: TLR3 IRF3 reporter activation blockers – cell-based, poly I:C stimulus, luciferase, 10K MLSCN set, primary screen (AID 602277;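 active = inhibition of the reporter signal at or above 50%; inactive = inhibition below 50%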). The note with it: HEK293-TLR3 RL24 IRF3 luciferase reporter, at 10 µM, stronger effect = higher value.

Voltage-gated potassium channel subunit beta-2 (Rattus norvegicus), sequence (P62483 whole entry, looked up): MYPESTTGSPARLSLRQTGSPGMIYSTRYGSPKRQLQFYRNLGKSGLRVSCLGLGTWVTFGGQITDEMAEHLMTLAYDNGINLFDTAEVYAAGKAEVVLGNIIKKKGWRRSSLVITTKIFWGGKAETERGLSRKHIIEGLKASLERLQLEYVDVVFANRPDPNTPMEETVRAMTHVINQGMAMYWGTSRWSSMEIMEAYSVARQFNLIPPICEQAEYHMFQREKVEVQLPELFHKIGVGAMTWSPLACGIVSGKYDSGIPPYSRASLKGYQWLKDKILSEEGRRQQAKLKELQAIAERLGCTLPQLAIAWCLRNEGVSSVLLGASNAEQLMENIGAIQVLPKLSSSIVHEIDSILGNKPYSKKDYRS
Alpha-2C adrenergic receptor (Homo sapiens), sequence (P18825 whole entry, looked up): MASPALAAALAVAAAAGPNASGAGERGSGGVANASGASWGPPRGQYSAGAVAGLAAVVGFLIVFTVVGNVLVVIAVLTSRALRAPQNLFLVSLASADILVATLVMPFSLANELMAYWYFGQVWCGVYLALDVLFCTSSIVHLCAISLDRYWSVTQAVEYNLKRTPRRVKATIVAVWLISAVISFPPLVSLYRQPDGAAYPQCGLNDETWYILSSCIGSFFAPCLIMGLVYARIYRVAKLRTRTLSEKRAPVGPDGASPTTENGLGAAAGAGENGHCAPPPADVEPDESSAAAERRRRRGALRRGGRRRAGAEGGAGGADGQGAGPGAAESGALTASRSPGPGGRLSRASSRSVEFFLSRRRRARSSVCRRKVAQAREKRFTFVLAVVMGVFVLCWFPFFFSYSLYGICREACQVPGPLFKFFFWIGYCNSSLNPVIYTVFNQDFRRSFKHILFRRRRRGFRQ

Turning to `Cc1ccc(S(=O)(=O)N2CCCC2C(=O)OCc2nc3ccccc3s2)cc1` (centres undefined), the cell count in test [1] worked out at 459. The inhibition in test [1] was -1.1% (inactive); in test [3], -89% (inactive); in test [7], 8.31% (inactive); in test [8], 25.2% (inactive). Moreover, the inhibition of aggregation in test [2] is 4.3% (inactive). Moreover, the nuclei count in test [2] was determined as 116%; in test [3] it was 110%. Also, in test [4], the fluorescence slope was -0.519 (inactive). The NADPH fluorescence slope in test [5] is -5.7e-05 (inactive). In addition, the slope in test [6] is 0.00533 (inactive).

On to `Cc1cc(N2CCC3(CC2)OCCO3)n2nc(C)c(-c3ccc(Cl)cc3)c2n1`, for which the cell count in test [1] came out at 495. Further, the inhibition in test [1] was -19.7% (inactive); in test [3], -11.4% (inactive); in test [7], 12.3% (inactive); in test [8] it was 12.1% (inactive). The inhibition of aggregation in test [2] is -48.2% (inactive). Besides, the nuclei count in test [2] turned out to be 61.2%; in test [3] it was 94.7%. In test [4], the fluorescence slope was -0.544 (inactive). Also, the NADPH fluorescence slope in test [5] is 7.5e-07 (inactive). In addition, the slope in test [6] was 0.00741 (inactive).

With `CC(NCc1ccco1)C(=O)N1CCc2ccccc2C1` (centres undefined), in test [1], the cell count stood at 705. For the same compound, the inhibition in test [1] was -49% (inactive); in test [3] it was 27% (inactive); in test [7], -8.88% (inactive); in test [8], 1.37% (inactive). Further, the inhibition of aggregation in test [2] was 6.5% (inactive). Moreover, the nuclei count was found to be 105% in test [2] and 108% in test [3]. Also, the fluorescence slope in test [4] was -0.48 (inactive). In addition, in test [5], the NADPH fluorescence slope was -0.000253 (inactive). In addition, the slope in test [6] was 0.00559 (inactive).

In the case of `CCN(CCCNC(=O)COc1cc(=O)n(CC)c2ccccc12)c1ccccc1`, the cell count in test [1] was determined as 377. Further, the inhibition in test [1] was 0.6% (inactive); in test [3], 13.8% (inactive); in test [7] it was 5.07% (inactive); in test [8] it was 7.25% (inactive). In test [2], the inhibition of aggregation is 1.3% (inactive). Also, the values for the nuclei count in test [2] and in test [3] were 104% and 96.1%, respectively. Moreover, the fluorescence slope in test [4] is -0.501 (inactive). Also, the NADPH fluorescence slope in test [5] was -4e-05 (inactive). Further, the slope in test [6] was 0.00565 (inactive).

Consider `O=C(OCC(=O)N1CCCCCC1)c1cccs1`, for which the cell count in test [1] amounted to 295. The inhibition in test [1] was 7.1% (inactive); in test [3], 4.3% (inactive); in test [7] it was -20.1% (inactive); in test [8], -75.3% (inactive). Besides, the inhibition of aggregation in test [2] was 3.3% (inactive). Besides, the nuclei count in test [2] worked out at 103%; in test [3], 107%. The fluorescence slope in test [4] was -0.53 (inactive). In test [5], the NADPH fluorescence slope was -5.7e-05 (inactive). Also, in test [6], the slope is 0.00485 (inactive).

As to `CC(C)[C@H](NC(=O)NC1CCCC1)C(=O)O`, the cell count in test [1] is 252. In addition, the inhibition was 2.5% (inactive) in test [1], 3.3% (inactive) in test [3], 5.42% (inactive) in test [7] and 16.1% (inactive) in test [8]. The inhibition of aggregation in test [2] is 7.6% (inactive). The nuclei count in test [2] is 87.5%; in test [3], 91.7%. In addition, the fluorescence slope in test [4] was -0.462 (inactive). For the same compound, the NADPH fluorescence slope in test [5] is 2e-05 (inactive). Further, in test [6], the slope was 0.0056 (inactive).

For the compound `Cc1ccc(NC(=O)CC2C(=O)NC3CCCCC3N2C(=O)c2ccc(F)cc2)cc1C` (centres undefined), the cell count in test [1] was 461. Further, the inhibition was -10.3% (inactive) in test [1], -55.7% (inactive) in test [3], 12.1% (inactive) in test [7] and 15.6% (inactive) in test [8]. Also, the inhibition of aggregation in test [2] was -9.9% (inactive). Further, the nuclei count was 123% in test [2] and 178% in test [3]. For the same compound, the fluorescence slope in test [4] was -0.478 (inactive). Moreover, in test [5], the NADPH fluorescence slope was 2.4e-05 (inactive). Besides, the slope in test [6] was 0.00684 (inactive).

For `O=C(CSc1ncnc2nc[nH]c12)c1ccc(Cl)cc1`, the cell count in test [1] is 728. In addition, the inhibition is -12.4% (inactive) in test [1], 5.4% (inactive) in test [3], -2.82% (inactive) in test [7] and -23.1% (inactive) in test [8]. Besides, the inhibition of aggregation in test [2] was 9.4% (inactive). Further, the nuclei count in test [2] was 101%; in test [3], 95%. In addition, the fluorescence slope in test [4] was -0.5 (inactive). Further, the NADPH fluorescence slope in test [5] is -1.4e-05 (inactive). The slope in test [6] is 0.00583 (inactive).

Consider `COC(=O)c1cc(OC)c(OCc2cc(C(=O)OC)oc2C)c(OC)c1`, for which the cell count in test [1] is 753. In addition, the inhibition in test [1] was 1.5% (inactive); in test [3], 32.8% (inactive); in test [7], 17% (inactive); in test [8], 34.7% (inactive). Further, the inhibition of aggregation in test [2] is -6.3% (inactive). The figures for the nuclei count in test [2] and in test [3] were 106% and 85.7%, respectively. Besides, the fluorescence slope in test [4] is -0.396 (inactive). Further, the NADPH fluorescence slope in test [5] was -6.5e-05 (inactive). Also, the slope in test [6] was 0.00675 (inactive).

Turning to `c1ccc(-n2ncc3c(N4CCCCC4)ncnc32)cc1`, the cell count in test [1] was 655. For the same compound, the inhibition in test [1] was -3.9% (inactive); in test [3], -21.5% (inactive); in test [7] it was 49.8% (inactive); in test [8], 10.6% (inactive). The inhibition of aggregation in test [2] was -2.1% (inactive). Further, the nuclei count was 108% in test [2] and 118% in test [3]. In test [4], the fluorescence slope is -0.574 (inactive). For the same compound, the NADPH fluorescence slope in test [5] was -3.8e-05 (inactive). Also, the slope in test [6] is 0.0073 (inactive).

With `CC1=C(C(=O)NCc2ccco2)C2(CCC(C)CC2)OC1=O` (centres undefined), the cell count in test [1] was 438. In addition, the inhibition in test [1] was 7.7% (inactive); in test [3], -20.5% (inactive); in test [7] it was 23% (inactive); in test [8], 23.3% (inactive). The inhibition of aggregation in test [2] was 22.4% (inactive). Besides, the values for the nuclei count in test [2] and in test [3] were 62.3% and 106%, respectively. In addition, the fluorescence slope in test [4] was -0.513 (inactive). Besides, the NADPH fluorescence slope in test [5] is -2.5e-05 (inactive). For the same compound, the slope in test [6] is 0.00707 (inactive).

For `CC(C)Cc1nc(S(=O)(=O)c2ccc(Cl)cc2)c(N2CCOCC2)o1`, the cell count in test [1] came out at 570. Further, the inhibition in test [1] was -12.7% (inactive); in test [3], -14.6% (inactive); in test [7], 13.7% (inactive); in test [8], 12.7% (inactive). For the same compound, the inhibition of aggregation in test [2] was -12.7% (inactive). In addition, the nuclei count in test [2] amounted to 119%; in test [3] it was 105%. In test [4], the fluorescence slope was -0.612 (inactive). For the same compound, the NADPH fluorescence slope in test [5] was -4.1e-05 (inactive). In test [6], the slope is 0.00543 (inactive).

As for `CCc1c(C)nc2ncnn2c1N1CCC(C(=O)NCc2cccc(OC)c2)CC1`, the cell count in test [1] is 716. In addition, the inhibition was -5.5% (inactive) in test [1], -34.8% (inactive) in test [3], 5.24% (inactive) in test [7] and 1.67% (inactive) in test [8]. The inhibition of aggregation in test [2] is -13.4% (inactive). In addition, the results for the nuclei count in test [2] and in test [3] were 66% and 116%, respectively. Further, the fluorescence slope in test [4] was -0.499 (inactive). For the same compound, the NADPH fluorescence slope in test [5] is -4.5e-05 (inactive). Besides, the slope in test [6] was 0.00565 (inactive).

`CCOC(=O)c1cccc(NC(=O)CSc2nnc(-c3cccnc3)n2CC)c1`: the cell count in test [1] was 517. The inhibition was -6.7% (inactive) in test [1], -12.8% (inactive) in test [3], 12.5% (inactive) in test [7] and 11.6% (inactive) in test [8]. The inhibition of aggregation in test [2] is 1.2% (inactive). The nuclei count in test [2] came out at 82.2%; in test [3] it was 112%. In test [4], the fluorescence slope is -0.506 (inactive). Besides, in test [5], the NADPH fluorescence slope was -2.6e-05 (inactive). Also, the slope in test [6] was 0.00514 (inactive).
